The record followed here is PubChem BioAssay (NCI).

SMILES strings stand for the structures. About 79,000 compounds went through this panel and 15% of them were active in at least one assay; those are over-represented in the sample as a whole. Activity calls are given as the source filed them. Cut-off read from the data, not from the text of the source: active = growth inhibition above about 70%; inactive = the rest.

This assay in a line: NCI Yeast Anticancer Drug Screen. Data for the bub3 strain (AID 167). The note with it: S. cerevisiae bub3 mutant strain, at 50.0 µM, hits give high values. An outline of the steps:
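In this screen, a yeast mutant lacking normal mitotic checkpoint function is challenged with compound. Relative growth versus vehicle gives the inhibition value.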
Take `COc1ccc2cc1Oc1ccc(cc1)CC1=NCCc3cc(OC)c(OC)c(c31)Oc1cc3c(cc1OC)CCN(C)C3C2` (stereo not drawn): the growth inhibition is 3.15% (inactive). As for `C=C(Br)CNC(=O)Nc1ccccn1`, the figure is -4.85% (inactive); as for `c1csc(-c2cc(-c3cccs3)c(-c3ccsc3)s2)c1`, -19.5% (inactive).

Regarding `O=C1NC(N(Cc2ccccc2)Cc2ccccc2)=NC1(c1ccccc1)c1ccccc1`, the growth inhibition was 5.9% (inactive). In the case of `CCNC(=O)Oc1cccc(NC(=O)CC)c1` it was 3.65% (inactive). On to `N#C[C@H](c1nc2ccccc2[nH]1)c1nc2ccccc2nc1Cl`, for which the growth inhibition is 15.3% (inactive). In the case of `CC(=O)NOCC1NC(=O)C(CONC(C)=O)NC1=O` (stereo not drawn) it was -48.2% (inactive); in that of `CCOC(=O)C(O)C(O)C(O)C(O)C(=O)OCC` (stereo not drawn), -7.7% (inactive). In the case of `CC(C)OC(=S)Nc1ccc(Cl)c(COC(C)(C)C)c1`, the growth inhibition is -10.1% (inactive).

Consider `CC1(C)CSC(C)(C)C(=O)N1`, for which the growth inhibition was -2.2% (inactive).

As for `O=C(O)c1[nH]c(=O)[nH]c(=O)c1C(=O)O`, the growth inhibition was -17.6% (inactive). For the molecule `NC(=S)N/N=C1/CC(=O)N(c2ccccc2)C1c1ccccc1` (stereo not drawn), the growth inhibition was 32.4% (inactive). As for `CCN1c2ccccc2CC(C#N)(CCN(C)C)c2ccccc21` (stereo not drawn), the figure is 6.95% (inactive). As for `Cc1cnc2c(N)nc(-c3ccccc3)nc2n1`, the figure is -5.15% (inactive). Take `C=COC(=O)N1CCCCC1`: the growth inhibition was -30.1% (inactive). On to `O=C1CN(c2ccccc2)C(=O)CN1/N=C/c1ccc(O)c(O)c1`, for which the growth inhibition is -2.55% (inactive). As for `CC1CC2C3(C1)CC(C(=O)OC3=O)C2(C)C` (stereo not drawn), the figure is -2.1% (inactive); as for `COc1ccc(C(CC(=O)O)CC(=O)O)cc1[N+](=O)[O-]`, 15.9% (inactive).
